High-throughput results as filed in PubChem BioAssay.
Shown are actives, neighbours in structure and some others; about 1.5% of the full set was active somewhere.
AI-2 QS modul: modulators of Vibrio harveyi AI-2 quorum sensing system. Vibrio harveyi JMH597 AI-2 luminescence/OD600 ratio, 9 h; hits give low values; strain lacks LuxN and CqsS sensors; 0 = neutral-control median. activity change, % at 7.5 µM. actives 0.4% (n = 300,000). AID 2094; in the data active means activity change below about -75%, passing the limit was not always enough;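 further: luminescence divided by OD600 gain over 9 h not by final OD600 alone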
Rin1 Abl inh: blocks binding of human Rin1 to Abl; P00519+Q13671; TR-FRET Rin1/Abl binding, biochemical; inhibition, % at 7.35 µM; actives 0.4% (n = 360,000); in the data active means inhibition above about 5%, passing the limit was not always enough
HGIII-sPLA2 inh: Inhibits HGIII-sPLA2 liposome hydrolysis, primary screen | Q9NZ20 | AID 743126 | inhibition, % at 12.2 µM | QFRET BODIPY PC-A2 liposome hydrolysis, fluorescence | actives 0.56% (n = 370,000);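 active means inhibition above mean plus 3 SD of compounds lying within the high and low control bounds, cut at about 19% in these data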;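 further: 0% = median of test compound wells and 100% = no enzyme DMSO wells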
ARNT-TACC3 inh: ARNT/TACC3 interaction disruption | actives 0.66% (n = 390,000) | AlphaScreen His-ARNT PAS-B/GST-TACC3 binding, luminescence; TACC3 fragment carries E629A point mutation | inhibition, % at 9.99 µM;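 active means mean inhibition of replicates at least 50% and at least half of replicates each reaching 50%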;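 further: 0% = complete ARNT plus TACC3 wells and 100% = ARNT alone without TACC3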
sPLA2 confirm: human GIII-sPLA2 inhibition, confirmation. shares compounds with HGIII-sPLA2 inh. recombinant hGIII-sPLA2, BODIPY PC-A2 QFRET fluorescence. inhibition, % at 12.2 µM. actives 34% (n = 2,000);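 active means mean inhibition across triplicates above the hit cutoff set in the earlier primary screen, cut at about 19% in these data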;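 further: 0% = enzyme with DMSO and 100% = DMSO wells lacking enzyme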
535nm interf: counter-screen for HGIII-sPLA2 inhibitors: 535nm fluorescence interference | BODIPY FL product fluorescence interference, QFRET | actives 8.5% (n = 2,000) | inhibition, % at 12.2 µM | shares compounds with HGIII-sPLA2 inh;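 active means average inhibition above the solvent-only control mean plus 3 SD, cut at about 6% in these data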;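 further: 0% = DMSO with substrate plus product and 100% = DMSO with substrate alone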
535nm interf DR: 535nm optical interference dose response, HGIII-sPLA2 counter-screen | shares compounds with HGIII-sPLA2 inh | BODIPY FL product fluorescence interference, cell-free | IC50, µM | 240 tested, under 10 active | AID 743455;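 active means IC50 at or below 10 µM; inactive means IC50 above 10 µM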
An asterisk follows results filed as active; nt = no result given.

SMILES	AI-2 QS modul	Rin1 Abl inh	HGIII-sPLA2 inh	ARNT-TACC3 inh	sPLA2 confirm	535nm interf	others
O=C(CCc1ccccc1)Nc1ccc2c(c1)OCO2	-69	0	7	-4	nt	nt
Cc1ccc(NC(=O)NNC(=O)c2cc3ccccc3cc2O)cc1	13	-4	27*	-4	15	-4
NC(c1csc(NC(=O)Nc2ccccc2)n1)C1CCCCC1 (stereo not drawn)	nt	-2	22*	nt	8	-12
Cc1cc2nc(/N=C(\N)NC(=O)N3c4ccccc4Sc4ccccc43)nc(C)c2cc1C	nt	-1	21*	0	2	0
O=C(NNC(=S)Nc1ccc(Cl)cc1)c1ccccc1	30	-2	19*	22	39*	3	535nm interf DR=>122
COc1cccc(OCC(=O)NNC(=O)c2ccc3ccccc3c2O)c1	18	3	36*	-3	33*	3	535nm interf DR=>122
NNC(=O)c1oc2nc(-c3ccccc3)cc(-c3ccccc3)c2c1N	8	0	-6	nt	nt	nt
Cc1cccc(OCCCC(=O)Nc2ccc3c(c2)OCO3)c1	17	1	-11	0	nt	nt
COc1ccc(-c2ccc3c(c2)[C@H]2[C@H](CCN2S(=O)(=O)c2ccc(OC)cc2)[C@@H](CO)N3C)cc1	nt	nt	nt	-2	nt	nt
O=C(Nc1nc2ccccc2[nH]1)c1cc(F)cc(F)c1	14	2	24*	5	21*	-2
C/C(=N\NC(=S)NCCc1ccccc1)c1ccc(O)cc1O	6	2	33*	13	40*	3	535nm interf DR=>122
O=C(NCc1ccccc1)[C@H]1CCCN1C(=O)[C@H]1CCCN1C(=O)c1ccc(Cl)cc1	nt	nt	22*	nt	4	-9
CN(C)c1ccc(C=c2c3ccccc3n3c2c2c([n+]3C)CCCC2)cc1	nt	-18	39*	33	49*	-24	535nm interf DR=>122
S=C(NCCc1ccccc1)Nc1ncccn1	nt	3	20*	-1	10	-3
CN(Cc1ccccc1)C(=S)NC(=O)C1CCCCC1	3	1	11	-18	nt	nt
CCN(CC)S(=O)(=O)c1ccc(C)c(NC(=S)NNC(=O)C2CC2)c1	5	1	20*	-24	23*	-6
CCCC(O)C#Cc1cnc2c(c1)C(=O)N([C@H](C)CO)C[C@H](C)[C@H](CN(C)C(=O)NC(C)C)O2 (stereo partly drawn)	nt	nt	nt	1	nt	nt
O=C(Nc1nnc(C2=COCCO2)o1)c1cccc(Br)c1	21	2	-5	nt	nt	nt
Cc1cccc(NC(=S)NNC(=O)c2nn(C)cc2Cl)c1	18	0	37*	nt	43*	1	535nm interf DR=>122
COc1ccc(CN2C(=O)c3cccnc3C2=O)cc1S(=O)(=O)NC1CCCCC1	1	-2	1	38	nt	nt
C[C@@H]1CCCCO[C@H](CN(C)C(=O)Nc2ccc(F)cc2)[C@@H](C)CN([C@@H](C)CO)C(=O)c2cc(NC(=O)c3ccncc3)ccc2O1	nt	nt	nt	-14	nt	nt
Cc1ccc(S(=O)(=O)N(C)C[C@H]2Oc3ccc(NC(=O)Cn4cnnn4)cc3CC(=O)N([C@@H](C)CO)C[C@H]2C)cc1	nt	nt	nt	3	nt	nt
CC(C)N=C1NN=C(c2cccs2)C(CC(=O)O)S1 (stereo not drawn)	15	-1	20*	40	1	-5
Cc1noc(C)c1NC(=O)Nc1cccc2c1O[C@H](CN(C)S(=O)(=O)c1cccs1)[C@H](C)CN([C@H](C)CO)C2=O	nt	nt	nt	-4	nt	nt
CC(C)C#Cc1cnc2c(c1)C(=O)N([C@@H](C)CO)C[C@@H](C)[C@H](CN(C)C(=O)c1cccc(F)c1)O2	nt	nt	nt	-9	nt	nt
SMILES	AI-2 QS modul	Rin1 Abl inh	HGIII-sPLA2 inh	ARNT-TACC3 inh	sPLA2 confirm	535nm interf	others
N[C@@H]1CC[C@@H](CCn2cc(-c3cccc(F)c3)nn2)O[C@H]1CO	nt	nt	nt	5	nt	nt
COc1ccc(NC(=O)c2cc(-c3cc(C)ccc3O)n[nH]2)cc1Cl	8	-2	20*	1	-3	-1
c1ccc(-c2nccnc2-c2ccccc2)cc1	6	1	22*	2	3	-4
Cc1ccc(C(=O)NC(=S)NNC(=O)c2ccccc2O)cc1	14	3	32*	2	37*	-1	535nm interf DR=>122
COc1ccc2cc(CCNC(=O)c3cccc([N+](=O)[O-])c3)c(=O)[nH]c2c1	23	-6	-5	-4	nt	nt
CNC(=O)C[C@H]1CC[C@@H]2[C@@H](COc3ccc(NC(=O)c4ccc(C(F)(F)F)cc4)cc3C(=O)N2C)O1	nt	nt	nt	4	nt	nt
Cc1ccc(/C=N/n2c(-c3cccnc3)n[nH]c2=S)s1	23	-4	28*	-5	19*	-4
O=C1C=CC(=O)N1c1ccc2c(c1)C(NC(=O)C(F)(F)F)c1ccccc1-2 (stereo not drawn)	nt	4	19*	nt	4	-4
Cc1ccc(NC(=O)COC(=O)c2cc(Cl)ccc2[N+](=O)[O-])c(C)c1	41	0	20*	-8	2	-6
CO[C@@H]1CC[C@H]2CCN(C)C(=O)[C@@H](C)[C@H](OC)CN(C)C(=O)c3cccc(C#N)c3OC[C@@H]1O2	nt	nt	nt	-11	nt	nt
Cc1cc(N2CCCC2)ccc1NC(=O)COc1cccc(C(F)(F)F)c1	14	3	22*	-19	35*	3	535nm interf DR=>122
C(=NOCCc1ccccc1)c1cccnc1	nt	-5	20*	-7	-4	-5
Cc1cccc(OCc2nnc(SCC(=O)Nc3ncc(C)s3)o2)c1	8	-1	-9	22	nt	nt
COc1cccc(/C=N/N=C(\N)c2nonc2N)c1O	12	0	20*	-1	6	-3
CCC1CCCCN1C(=S)NCc1ccccc1 (stereo not drawn)	31	3	24*	nt	15	-7
O=C1NC(=S)NC1=Cc1ccccc1O	nt	-4	22*	13	8	1
COc1cc(OC)c2c(-c3ccccc3)cc(=O)oc2c1C(CCN1CCN(c2ccccc2)CC1)c1ccc(N(C)C)cc1 (stereo not drawn)	40	1	6	1	nt	nt
O=C(c1cccc(F)c1)N1C[C@@H]2[C@H](c3ccccc31)[C@H](CO)N2C(=O)c1ccc(F)cc1	nt	nt	nt	1	nt	nt
Cc1ccc(NC(=O)NNC(=O)COc2ccc3ccccc3c2)cc1	16	0	-10	-1	nt	nt
COc1cccc(/C=N/n2c(C3CCCCC3)n[nH]c2=S)c1OC	13	4	9	-7	nt	nt
COc1cc(OC)cc(-c2c(-c3cccs3)c3cc(-c4ccc5[nH]ccc5c4)ccc3n2C)c1	nt	4	20*	-1	37*	8.7*
O=C(CN1C(=O)S/C(=C\c2ccccc2)C1=O)NNC(=O)c1ccccc1O	22	-1	23*	-6	16	3
